KCNQ2 inh = blocks the rat KCNQ2 potassium channel; O88943; CHO-K1 KCNQ2, FluxOR thallium flux, 20 min; stronger effect = lower value; B-score at 10 µM; 310,000 tested, 1.1% active; AID 2156;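 active = fluorescence ratio B-score at most minus 3 library SDs, with starting brightness B-score within 2 library SDs, cut at about -5.5 in these data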
Target sequence (O88943 whole entry, looked up): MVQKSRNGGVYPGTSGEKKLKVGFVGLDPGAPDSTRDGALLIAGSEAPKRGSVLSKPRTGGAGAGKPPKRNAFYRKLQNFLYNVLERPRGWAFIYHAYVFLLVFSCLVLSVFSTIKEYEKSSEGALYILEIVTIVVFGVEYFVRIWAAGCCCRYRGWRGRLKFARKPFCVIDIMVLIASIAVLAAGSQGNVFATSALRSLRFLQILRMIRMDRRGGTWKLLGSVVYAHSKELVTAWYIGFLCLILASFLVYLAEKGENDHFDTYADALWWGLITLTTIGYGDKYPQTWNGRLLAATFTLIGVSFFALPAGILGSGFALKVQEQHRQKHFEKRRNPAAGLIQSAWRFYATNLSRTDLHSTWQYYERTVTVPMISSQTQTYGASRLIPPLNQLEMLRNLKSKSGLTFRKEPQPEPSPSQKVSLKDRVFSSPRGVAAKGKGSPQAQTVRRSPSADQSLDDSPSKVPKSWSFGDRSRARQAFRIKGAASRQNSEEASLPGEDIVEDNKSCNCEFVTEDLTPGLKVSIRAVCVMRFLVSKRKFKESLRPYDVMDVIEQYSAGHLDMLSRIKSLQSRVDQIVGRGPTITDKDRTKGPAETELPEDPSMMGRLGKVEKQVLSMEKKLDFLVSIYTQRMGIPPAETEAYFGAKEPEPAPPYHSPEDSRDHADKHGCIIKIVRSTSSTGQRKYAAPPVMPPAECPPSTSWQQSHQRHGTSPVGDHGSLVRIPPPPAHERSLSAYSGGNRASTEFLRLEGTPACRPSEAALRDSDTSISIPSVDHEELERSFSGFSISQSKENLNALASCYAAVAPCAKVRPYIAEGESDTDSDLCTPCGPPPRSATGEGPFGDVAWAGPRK
KCNQ2 enhance = KCNQ2 (rat) channel potentiation; O88943; CHO-K1 KCNQ2, FluxOR thallium flux fluorescence; stronger effect = higher value; B-score at 10 µM; 310,000 tested, 0.54% active;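 active = fluorescence ratio B-score at least 3 SD of library B-scores, with initial fluorescence B-score within 3 of them, cut at about 5.3 in these data; same plate scores as AID 2156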;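 also: B-score of peak minus minimum over baseline fluorescence ratio after K+ and Tl+ stimulus; positive B-score means potentiation of KCNQ2 with more thallium influx and brighter signal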
Kir21 conf inh = confirmation of mouse Kir2.1 potassium channel inhibitors | shares compounds with KCNQ2 enhance | Kir2.1-expressing cells, FluxOR thallium flux fluorescence; stronger effect = lower value | Tl flux remaining, % of negative control (stronger effect = lower value), % at 10 µM | 2,300 tested, 41% active;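 active = Primary-screen hit whose thallium flux fell at least 3 control SD below untreated wells in both duplicates, with normal baseline fluorescence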;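 also: 0% = blank wells without stimulus and 100% = stimulated no-compound controls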
HEK293 Tl flux = counter-screen for Kir2.1 inhibitors: effect in parental HEK293 cells; shares compounds with KCNQ2 enhance; FluxOR thallium flux fluorescence; 0% = unstimulated blank wells; FluxOR signal as % of negative control (100 = no effect), % at 10 µM; 2,300 tested, 19% active;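 active = dye signal at least 3 control SD above or below untreated wells in both duplicates, raw fluorescence within 3, either direction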;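 also: percent is based on the flux ratio of peak minus minimum fluorescence over baseline F0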
CHO-K1 ctr = counter-screen for KCNQ2 potentiators: effect in parental CHO-K1 cells | shares compounds with KCNQ2 enhance | FluxOR thallium flux fluorescence; zero = vehicle mean+3SD, 100% = vehicle-minus-blank window | activity increase over 3SD of controls, % at 10 µM | 1,200 tested, 43% active;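 active = signal rise of at least 3 SD above the untreated control mean, in both duplicate wells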;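 also: counter screen of KCNQ2 potentiator hits so any rise reflects channel-independent effects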
KCNQ1 sel pot = human KCNQ1 counter-target activity of KCNQ2 potentiators; shares compounds with KCNQ2 enhance; activation over 3SD threshold, % at 10 µM; CHO KCNQ1 stable, FluxOR thallium flux fluorescence; beyond 3SD, as % of vehicle-control signal; 1,200 tested, 28% active;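 active = fluorescence ratio rise of at least 3 SD of vehicle wells above their mean, in both replicate wells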;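 also: 0% = vehicle mean plus 3 SD and 100% = vehicle minus unstimulated blank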
KCNQ2 pot conf = confirmation of rat KCNQ2 potassium channel potentiators | shares compounds with KCNQ2 enhance | CHO-KCNQ2 cells, FluxOR thallium flux fluorescence | potentiation, less the hit threshold, % at 10 µM | 1,200 tested, 68% active;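 active = fluorescence ratio rising 3 SD or more over the vehicle control mean in both replicates, plus primary screen hit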;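 also: peak minus minimum thallium fluorescence divided by baseline after K/Tl stimulus; 0% = vehicle mean plus 3 SD and 100% = vehicle minus unstimulated blank difference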
Kir2-1 sel = selectivity of KCNQ2 potentiators: effect on mouse Kir2.1 | shares compounds with KCNQ2 enhance | HEK293 Kir2.1, FluxOR thallium flux fluorescence | activity over 3SD threshold, % at 10 µM | 1,200 tested, 2% active | AID 2345;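 active = fluorescence ratio rise of at least 3 SD above the vehicle-control mean, seen in both replicates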;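 also: 0% = vehicle mean plus 3 SD and 100% = vehicle minus no-stimulus blank window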
KCNQ2 W236L pot = KCNQ2 potentiators acting on retigabine-insensitive rat KCNQ2 W236L mutant | CHO KCNQ2-W236L, automated patch clamp current | AID 2558 | shares compounds with KCNQ2 enhance | 940 tested, 10% active | current increase over 3SD of negative controls (%), stronger effect = higher value, % at 25 µM;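 active = current increase at least 3 SD of the untreated controls above them in both duplicate recordings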
The depositor's hits bear a star; i = inactive; · = no result shown. Rows were chosen to be rich in hits. Some 1.6% of all compounds tested hit in one or more screens of this group.

SMILES | KCNQ2 inh | KCNQ2 enhance | Kir21 conf inh | HEK293 Tl flux | others
C=C(C)c1ccc(C(C)(C)NC(=O)NCc2ccco2)cc1 | i | 1.44 | · | ·
COc1ccc(C(=O)NC(=S)N2CCNC(=O)C2)cc1Br | i | 1.3 | · | ·
CCOc1ccc(CCNC(=O)COc2cccc(-n3cnnn3)c2)cc1OCC | i | 0.67 | · | ·
CC(C)c1ccc(N(C(=O)c2csnn2)C(C(=O)NC2CCCC2)c2cccnc2)cc1 (centres undefined) | i | 1.29 | · | ·
CC(C)(C)n1nc2c(c1NC(=O)Cc1ccc(F)cc1)CSC2 | i | 14.3* | i | i | CHO-K1 ctr=1.6*;KCNQ1 sel pot=-15.7;KCNQ2 pot conf=83.9*;Kir2-1 sel=-45.5;KCNQ2 W236L pot=i
CCC(C(=O)N1CCN(c2ccccc2OC)CC1)c1ccccc1 (centres undefined) | i | · | · | ·
CCCC(c1nnnn1CS(=O)(=O)c1ccc(C)cc1)N1CCN(c2ccc(F)cc2)CC1 (centres undefined) | i | · | · | ·
O=C(CN1C(=O)c2ccc([N+](=O)[O-])cc2C1=O)Nc1ccccc1N1CCCC1 | i | 0.44 | · | ·
Cn1ncc2c(O/N=C(\N)c3ccc(C(F)(F)F)cc3)ncnc21 | i | 5.95* | i | i | CHO-K1 ctr=20.4*;KCNQ1 sel pot=5.7*;KCNQ2 pot conf=-5.1;Kir2-1 sel=-18.2
CCCCCc1ccc(CC(=O)Nn2c(C)nc3ccccc3c2=O)cc1 | i | 15.1* | i | i | CHO-K1 ctr=10.3*;KCNQ1 sel pot=-7.7;KCNQ2 pot conf=93.1*;Kir2-1 sel=-40.0;KCNQ2 W236L pot=i
CCN(CCNCC(O)COCc1ccc(Cl)cc1)c1cccc(C)c1 (centres undefined) | i | · | 36.5%* | i
O=C(Cc1ccc(F)cc1)Nc1ccccc1N1CCCC1 | i | 10.8* | 59.0%* | i | CHO-K1 ctr=2.5*;KCNQ1 sel pot=-9.5;KCNQ2 pot conf=48.4*;Kir2-1 sel=-81.4;KCNQ2 W236L pot=i
Cc1ccc(NC(=O)Nc2ccc3c(c2)C(=O)OC3)cc1Cl | i | 0.01 | · | ·
CCc1noc(C)c1C(=O)N(CC)CC(=O)Nc1ccccc1C(F)(F)F | i | 0.74 | · | ·
COc1ccc(C(=O)N/C(=C/c2cccnc2)C(=O)Nc2cccc(C(C)=O)c2)cc1OC | i | 0.79 | · | ·
O=C(CC1C(=O)NCCN1Cc1cccc(Oc2ccccc2)c1)NCCCn1cccn1 (centres undefined) | i | · | · | ·
CCn1nc(NC(=O)C(C)(C)C)c2cc3cccc(C)c3nc21 | i | 8.5* | i | i | CHO-K1 ctr=19.8*;KCNQ1 sel pot=3.4*;KCNQ2 pot conf=-81.2;Kir2-1 sel=-31.2;KCNQ2 W236L pot=i
CS(=O)(=O)c1ccc(Cl)c(NC(=O)COc2ccc3c(c2)CCC3)c1 | i | · | · | ·
COc1cccc(NS(=O)(=O)CC23CCC(CC2=O)C3(C)C)c1 (centres undefined) | i | · | · | ·
COc1ccccc1C(=O)NC(=O)COC(=O)c1nc2nc(C)cc(C)n2n1 | i | · | · | ·
O=C(/C=C/c1ccccc1Cl)c1ccccc(=O)c1O | i | 8.44* | i | 153.0%* | CHO-K1 ctr=-4.4;KCNQ1 sel pot=4.1*;KCNQ2 pot conf=-6.3;Kir2-1 sel=-45.1
CCCc1nc(SCC(=O)c2ccccc2)c2c(=O)n(C)c(=O)n(C)c2n1 | i | 24.9* | i | i | CHO-K1 ctr=67.0*;KCNQ1 sel pot=78.7*;KCNQ2 pot conf=56.2*;Kir2-1 sel=-26.2;KCNQ2 W236L pot=i
CCCCCCCCCCOC(=O)Cn1c(COc2ccccc2)[n+](C)c2ccccc21 | i | · | i | i
Cc1cc(=O)n2nc(N3CCC(C(=O)NCc4ccccc4F)CC3)sc2n1 | i | 0.31 | · | ·
CC1CC1C(=O)OCC(=O)Nc1cccc([N+](=O)[O-])c1 (centres undefined) | i | · | · | ·
CCn1c(C(=O)O)c(CC(=O)Nc2ccccc2OC)c2ccccc21 | i | 0.38 | · | ·
CCc1nc(SCC(=O)N2CCCC2)c2c(=O)n(C)c(=O)n(C)c2n1 | i | 0.95 | · | ·
COc1cc(C(=O)NNC(=O)c2ccccc2Br)ccc1OCC(=O)N1CCOCC1 | i | 0.54 | · | ·

Source: PubChem
